Source: PubChem (National Center for Advancing Translational Sciences (NCATS))
An excerpt weighted towards active compounds, which were near 0.9% of everything screened.
BLM inh: blocks DNA unwinding by human BLM helicase. AID 2528. recombinant BLM DNA unwinding, fluorescence dequenching. P54132. hit rate 0.2% among 350,000. Potency, µM (top dose mostly 56.1 µM), for the others: at the highest dose activity change, negative = inhibition, hits mostly inhibitors;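 further: plate controls were vehicle for no effect and no enzyme for full effect; nearly all actives have a fitted effect of over 35% in size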
Target sequence (P54132 whole entry, looked up): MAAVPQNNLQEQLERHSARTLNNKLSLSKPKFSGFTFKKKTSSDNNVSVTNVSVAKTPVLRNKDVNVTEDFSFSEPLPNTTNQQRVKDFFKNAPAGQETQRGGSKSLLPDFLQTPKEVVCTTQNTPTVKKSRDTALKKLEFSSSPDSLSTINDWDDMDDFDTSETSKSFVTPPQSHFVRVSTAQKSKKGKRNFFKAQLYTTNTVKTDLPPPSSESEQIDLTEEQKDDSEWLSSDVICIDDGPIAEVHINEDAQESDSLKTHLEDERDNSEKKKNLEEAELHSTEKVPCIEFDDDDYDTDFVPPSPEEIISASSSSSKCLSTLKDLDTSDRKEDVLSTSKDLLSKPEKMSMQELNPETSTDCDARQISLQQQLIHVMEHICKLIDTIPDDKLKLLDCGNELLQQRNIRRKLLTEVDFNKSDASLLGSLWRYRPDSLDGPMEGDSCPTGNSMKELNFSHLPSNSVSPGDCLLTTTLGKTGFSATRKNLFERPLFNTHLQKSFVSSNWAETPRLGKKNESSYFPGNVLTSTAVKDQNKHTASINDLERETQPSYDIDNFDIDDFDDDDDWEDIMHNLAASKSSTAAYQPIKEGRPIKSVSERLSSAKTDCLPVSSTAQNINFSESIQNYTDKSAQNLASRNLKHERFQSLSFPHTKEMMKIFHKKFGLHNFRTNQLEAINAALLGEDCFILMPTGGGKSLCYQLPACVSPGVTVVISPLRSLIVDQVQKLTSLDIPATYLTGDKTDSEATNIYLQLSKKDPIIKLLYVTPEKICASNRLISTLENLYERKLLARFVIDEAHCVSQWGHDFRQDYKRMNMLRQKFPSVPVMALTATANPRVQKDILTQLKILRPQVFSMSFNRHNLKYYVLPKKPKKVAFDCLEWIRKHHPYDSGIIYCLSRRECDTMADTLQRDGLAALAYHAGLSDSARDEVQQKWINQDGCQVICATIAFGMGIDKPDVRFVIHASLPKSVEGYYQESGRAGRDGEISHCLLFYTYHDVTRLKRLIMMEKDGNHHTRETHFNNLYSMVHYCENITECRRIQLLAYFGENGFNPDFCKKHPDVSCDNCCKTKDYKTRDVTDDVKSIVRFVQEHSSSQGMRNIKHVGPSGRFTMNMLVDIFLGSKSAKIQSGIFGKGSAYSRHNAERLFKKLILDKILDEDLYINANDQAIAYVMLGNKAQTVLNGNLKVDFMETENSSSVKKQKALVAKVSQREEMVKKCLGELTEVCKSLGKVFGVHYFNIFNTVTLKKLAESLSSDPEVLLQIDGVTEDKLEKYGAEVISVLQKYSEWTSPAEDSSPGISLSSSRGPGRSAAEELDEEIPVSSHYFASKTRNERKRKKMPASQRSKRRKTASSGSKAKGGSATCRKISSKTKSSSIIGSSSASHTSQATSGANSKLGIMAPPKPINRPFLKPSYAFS
TRb-SRC2 inh: TRbeta-SRC2 interaction inhibition; TRbeta-SRC2 peptide binding, fluorescence polarization; receptor liganded with 1 µM T3; Potency, µM (top dose mostly 106 µM), for inactives: at the top dose activity change, negative = inhibition, usual class: inhibitors; hit rate 0.065% among 280,000;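 further: plate controls were bound peptide for no effect and peptide without receptor for full effect; nearly all actives have a fitted effect of over 50% in size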
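Each compound concentration gave % activity, normalized to unbound and bound Texas Red SRC2 controls, from polarization read after 5 hr ambient incubation with T3-loaded human TRb LBD.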
TexasRed fluor: Texas Red fluorescence interference in TRb-SRC2 counter-screen; TRb/SRC2 Texas Red total fluorescence interference; Potency, µM (doses to about 106 µM), for the others: top-dose fluorescence change, negative = quenching; hit rate 0.29% among 280,000; active means well fitted curve in either direction with a large enough effect; inconclusive means small, poorly fitted or top-dose-only effect
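Human TRb ligand-binding domain at 0.6 uM with 20 nM Texas Red SRC2 peptide in Tris buffer containing 1 uM T3 and 5% DMSO, incubated with compound 5 h at ambient temperature. Total fluorescence (555/632 nm) calculated as parallel + 2 × perpendicular.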
GoLoco inh red: blocks human Gai1 binding to RGS12 GoLoco peptide, red readout | hit rate 0.44% among 230,000 | Potency, µM (series often up to 61.6 µM), for inactives: top-dose activity, negative = inhibition, most hits filed as inhibitors | P63096 | Gai1:RGS12 GoLoco peptide FP, rhodamine, 10 min | AID 880; active means well fitted inhibition curve with a large enough effect, not every such curve was filed as active; inactive means no such curve, though single readings can be large or run the other way; further: nearly all actives have a fitted effect of over 30% in size
RECQ1 inh-1: inhibitors of human RECQ1 DNA helicase. RECQ1 DNA unwinding, red fluorescence kinetic read. Potency, µM (series often up to 57.3 µM), without a hit: at the highest dose activity, negative = inhibition, usual class: inhibitors. hit rate 0.54% among 240,000. AID 2549;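 further: plate controls were vehicle for no effect and no enzyme for full effect; nearly all actives have a fitted effect of over 30% in size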
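50 nM RECQ1T1 preincubated 15 min with compound in Tris pH 8.0 buffer with MgCl2, DTT, Tween-20 and 2.5 ug/ml poly(dI-dC); started with 200 nM TAMRA/BHQ-2 forked duplex and 2 mM ATP. Unwinding read as fluorescence (525/598 nm), two reads 2 h apart.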
APEX1 inh: blocks human APE1 abasic DNA cleavage. hit rate 0.35% among 350,000. P27695. AID 2517. recombinant APE1, TAMRA/BHQ-2 abasic DNA cleavage fluorescence. Potency, µM (series often up to 65.8 µM), for inactives: at the highest dose activity change, negative = inhibition, most hits filed as inhibitors;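 further: plate controls were vehicle for no effect and reference inhibitor for full effect; nearly all actives have a fitted effect of over 55% in size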
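APE1 at 0.75 nM final was preincubated with compound 15 min at room temperature, then 50 nM double-stranded THF abasic-site substrate (5'-TAMRA/3'-BHQ-2) was added. Fluorescence (ex 525/em 598 nm) was read kinetically; third-minus-first read gave activity.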
RECQ1 conf: confirmation of human RECQ1 helicase inhibitors | hit rate 28% among 610 | Potency, µM (doses to about 229 µM), for inactives: top-dose activity change, negative = inhibition, usual class: inhibitors | shares compounds with RECQ1 inh-1 | RECQ1 helicase DNA unwinding, fluorescence; further: nearly all actives have a fitted effect of over 45% in size
RECQ1 ADP FP: counter-screen for RECQ1 inhibitors: ADP displacement. shares compounds with RECQ1 inh-1. Potency, µM (top dose mostly 228 µM), for inactives: at the highest dose activity change, negative = inhibition, most hits filed as inhibitors. hit rate 27% among 530. ADP fluorescence polarization displacement counterscreen. AID 2711; further: nearly all actives have a fitted effect of over 45% in size
RECQ1 inh-2: confirmation of human RECQ1 helicase inhibitors; AID 504841; hit rate 15% among 1,100; recombinant RECQ1 DNA unwinding, red fluorescence; shares compounds with RECQ1 inh-1; Potency, µM (top dose mostly 119 µM), for inactives: at the top dose activity, negative = inhibition, actives largely listed as inhibitors; further: nearly all actives have a fitted effect of over 50% in size
Numbers without * were called inactive; i = inactive; u = inconclusive; x = no result shown; [ ] = another dose, or the depositor's remark. Unless noted, the call rests on the fitted dose curve; in most records, active means well fitted curve in the direction sought with a large enough effect; inconclusive means small, poorly fitted or top-dose-only effect, or another doubt; inactive means no such curve, though single readings can be large; an effect the other way counts as inactive or inconclusive. Unless noted, on the % scale 0 is the no-effect control and ±100 the full control effect; potency means the concentration at half of the fitted maximal effect.

SMILES	BLM inh	TRb-SRC2 inh	TexasRed fluor	GoLoco inh red	RECQ1 inh-1	APEX1 inh	RECQ1 inh-2	others
O=S(=O)(Nc1cc(O)cc2cccnc12)c1ccc(Cl)s1	u	u	-3.3%	x	-7.8%	0.6%	x
O=C(CN1CCN(c2ccc(O)cc2)CC1)Nc1ccc2c(c1)OCCO2	-3.0%	-6.7%	-0.1%	-8.7%	u	u	-10.7%
Cc1ccc(C(=O)OC[C@H]2O[C@H](Cl)C[C@@H]2OC(=O)c2ccc(C)cc2)cc1	2.0%	2.6%	-1.1%	1.8%	-5.8%	17.2%	x
COCCn1c(SCc2nc3sc(C(=O)OC)c(C)c3c(=O)[nH]2)nc2ccccc21	-4.6%	3.4%	2.5%	80.4%	-3.6%	0.4%	x
COc1ccc(NC(=O)/C(Cl)=C(/Cl)S(=O)Cc2ccc(Cl)cc2)cn1 (stereo unspecified)	-16.7%	-3.7%	-2.3%	2.5%	35.5µM*	8.6%	-32.7%
CC(C)n1c(=S)[nH]c2scc(-c3cccs3)c2c1=O	6.9%	5.7%	u	15.2%	28.2µM*	u	u
Clc1ccc(-n2nnc(-c3nccs3)n2)cc1Cl	-4.5%	-2.0%	1.9%	5.5%	-0.1%	1.9%	x
Cc1ccc(-n2nnc(-c3nccs3)n2)cc1	2.8%	-1.9%	-2.9%	9.0%	0.891µM*	u	-0.4%	RECQ1 conf=12.4%[114 µM];RECQ1 ADP FP=31.6%[91.9 µM]
N[C@H](C(=O)O)[C@@H]1C[C@@H]1C(=O)O	-1.7%	-0.2%	-0.4%	8.5%	-4.4%	-3.7%	x
CCOC(=O)c1c(C)[nH]c(C)c1S(=O)(=O)N(C)CC(=O)Nc1ccc(C)cc1Br	-2.9%	-2.4%	-1.1%	x	x	x	x
NC(N)=NC(N)=Nc1ccccc1 (tested in a mixture with another compound)	x	x	x	-9.4%[14.2 µM]	x	x	x
Cc1ccc(NC(=O)c2ccccc2NS(=O)(=O)c2ccc(Cl)s2)cc1	-5.8%	9.8%[53 µM]	-3.6%[53 µM]	-7.4%	39.8µM*	15.9%	-17.9%
O=c1[nH]c2[nH]c(=S)[nH]c(=S)c2[nH]1	x	x	x	-19.4%[14.2 µM]	x	x	x
CC(=O)Nc1ccc(/C=N/NC(=O)c2cc(-c3ccco3)nc3ccccc23)cc1	-5.1%	11.0%	-2.8%	17.9%	2.1%	5.7%	x
O=C(O)C1CC(C2CCCCN2)CN2CCCCC12 (stereo unspecified)	-10.1%	-6.2%	-2.2%	-1.2%	-2.3%	0.9%	x
CC(C)(C)c1ccc(S(=O)(=O)/N=C2\C=C(NS(=O)(=O)c3ccccc3)C(=O)c3ccccc32)cc1	-17.7%	x	x	x	x	15.8%	x
COC(=O)c1ccccc1NC(=O)COC(=O)c1ccco1	4.6%	-8.4%	3.3%	21.9%	-9.2%	-12.6%	x
O=c1cc(CSc2n[nH]c(-c3ccccc3)n2)[nH]c2ccccc12	1.7%	-3.9%	-0.9%	x	x	x	x
CCn1c(SCC(=O)NCc2ccco2)nc2ccccc2c1=O	2.6%	-3.3%	-0.5%	11.0%	u	4.3%	-10.5%
COc1cc2nc(SCc3cccc(Cl)c3)n3nc(CCn4nc(C)cc4C)nc3c2cc1OC	-5.1%	2.3%	-0.4%	x	x	x	x
CCS(=O)(=O)c1c(S(=O)(=O)CC)c2cc(C(C)(C)C)ccn2c1C(=O)c1ccc(F)cc1	-3.7%	2.6%	-1.1%	x	x	x	x
Cn1cnc([N+](=O)[O-])c1Oc1cccc2ccccc12	0.7%	-2.5%	-3.1%	-3.7%	5.01µM*	17.9%	-15.9%
COc1ccccc1N1CCN(CC2CN3C(=O)N(C)c4ccccc4C3=N2)CC1 (stereo unspecified)	x	-1.7%	-1.8%	0.0%	-0.7%	-1.0%	x
COc1cc(C2CC(=O)Nc3c2c(=O)[nH]c2nc4ccccc4n32)ccc1O (stereo unspecified)	0.6%	-3.3%	-3.5%	x	x	x	x
Cc1noc(NS(=O)(=O)c2ccc(N/C=C\C(=O)c3ccc(Br)cc3)cc2)c1C	-11.2%	3.0%	-7.7%	11.1%	u	-0.9%	-21.6%
SMILES	BLM inh	TRb-SRC2 inh	TexasRed fluor	GoLoco inh red	RECQ1 inh-1	APEX1 inh	RECQ1 inh-2	others
CNC(=O)C12N=CNN=C1N(C)C(=O)N2C (stereo unspecified)	-6.8%	0.6%	-0.5%	-6.8%	-7.8%	u	x
COc1ccc(CCN2CC(C(=O)NC3CCCCC3)CC2=O)cc1OC (stereo unspecified)	-19.8%	-12.8%	-1.9%	11.6%	39.8µM*	u	u
N=C1C(c2nc3ccccc3s2)=C(O)CN1NC(=O)c1ccccc1[N+](=O)[O-]	-1.8%	8.5%	-1.7%	2.1%	i	7.9%	x
CCn1c(=O)c(=O)[nH]c2cc(C(=O)N3CCN(c4ccccc4F)CC3)ccc21	-3.1%	14.1%	44.7µM*[fluorescent]	128.3%	25.1µM*	0.3%	79.4µM*
O=C1NC(=Nc2ccc(O)cc2)S/C1=C\C=C\c1ccco1	-24.2%	1.3%	-12.8%	-83.0%	u	u	u
O=C(O)CCC(=O)N1CCc2cc(S(=O)(=O)NCc3cccs3)ccc21	-1.7%	5.9%	0.8%	3.6%	-2.0%	-6.7%	x	RECQ1 conf=6.5%;RECQ1 ADP FP=-1.0%
CCN(CC)CCNC(=O)c1ccc2c(=O)n3nc(Nc4ccccc4)sc3nc2c1	84.0%	5.0%	-9.2%	x	x	x	x
N#CC1(C#N)C(c2ccccc2)OC23CCCCCC2C1(C#N)C(=N)O3 (stereo unspecified)	-7.6%	1.9%	-5.9%	-14.2%	-3.2%	0.3%	x
O=C(CN1CCN(c2ccc(O)cc2)CC1)NC(=O)NCc1ccco1	-5.8%	3.6%	-4.7%	x	22.4µM*	u	-17.9%
Cn1c(SCC(=O)N/N=C/C=C/c2ccccc2[N+](=O)[O-])nc2ccccc21	0.3%	-2.5%	-6.5%	2.8%	12.3%	-2.1%	x
Cc1nnc(SCC(=O)N2N=C(c3ccc(Cl)cc3)CC2c2ccco2)[nH]c1=O (stereo unspecified)	-9.8%	0.5%	0.7%	81.4%	31.6µM*	-12.3%	-29.9%
